# Hits are enriched below; roughly 7.4% of the tested compounds scored in any of these assays.
# NIH3T3 tox: kills NIH 3T3 cells; AID 1345082; actives 4.3% (n = 94,000); Potency, µM (series often up to 96.7 µM), usual class: inhibitors; NIH 3T3 viability, CellTiter-Glo ATP luminescence, 48-72 h; note: nearly all actives have a fitted effect of over 55% in size
#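 Viability of NIH 3T3 cells after 48 or 72 hr compound treatment at 37 °C was assessed by CellTiter-Glo, with luminescence imaged following a 10 min room-temperature step.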
# hNpr1 antagonist: blocks ANP-stimulated signaling of human Npr1 receptor; HEK293 hNpr1 GloSensor cGMP, ANP-stimulated luminescence; AID 1347048; Potency, µM (titrated, usually from 46.3 µM), usual class: inhibitors; P16066; actives 1.6% (n = 76,000); calls by dose curve; note: nearly all actives have a fitted effect of over 60% in size
#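 Compound pre-incubated 30 min at room temperature on GloSensor-loaded HEK293 cells stably carrying hNpr1 and the pGS-40F cGMP biosensor. Stimulation uses hNppA at 0.1 nM final; luminescence is taken at baseline and 20 min post-agonist.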
# SNCA viab count: reduces viability of HEK-293 SNCA reporter cells | HEK-293-SNCA-luc viability, GF-AFC fluorescence, 24 h | Potency, µM (series often up to 57.1 µM), hits mostly cytotoxic | actives 0.12% (n = 150,000) | AID 1671193; note: nearly all actives have a fitted effect of over 30% in size
#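 Cytotoxicity counterscreen: after 24 h compound treatment of genome-edited SNCA-luciferase HEK-293 cells, live-cell protease substrate GF-AFC read by fluorescence after 30 min; activity scaled between DMSO (0%) and medium-only (-100%), curves Hill-fitted.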
# FLuc inh-1: blocks purified firefly luciferase enzyme activity; actives 2.5% (n = 76,000); P08659; AID 1347043; purified P. pyralis luciferase, luminescence, biochemical; Potency, µM (top dose mostly 115 µM), hits mostly inhibitors; note: nearly all actives have a fitted effect of over 65% in size
# Target sequence (P08659 whole entry, looked up): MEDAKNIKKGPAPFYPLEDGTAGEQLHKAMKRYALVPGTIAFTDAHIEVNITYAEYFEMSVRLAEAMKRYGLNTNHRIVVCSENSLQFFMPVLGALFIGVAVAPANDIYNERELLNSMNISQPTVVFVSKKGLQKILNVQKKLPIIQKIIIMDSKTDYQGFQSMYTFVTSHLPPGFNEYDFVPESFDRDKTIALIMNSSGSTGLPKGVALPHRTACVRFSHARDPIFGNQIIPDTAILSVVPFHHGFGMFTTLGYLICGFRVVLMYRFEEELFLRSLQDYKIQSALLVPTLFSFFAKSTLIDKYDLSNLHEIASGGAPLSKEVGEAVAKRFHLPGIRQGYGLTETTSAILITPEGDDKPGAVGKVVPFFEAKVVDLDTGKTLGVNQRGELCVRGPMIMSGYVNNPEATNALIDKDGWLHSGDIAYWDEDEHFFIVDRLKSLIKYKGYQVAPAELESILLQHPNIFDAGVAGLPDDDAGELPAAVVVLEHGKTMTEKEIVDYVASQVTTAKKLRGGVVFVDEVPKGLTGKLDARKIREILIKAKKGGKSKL
#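 Purified 10nM P. pyralis luciferase with 10uM D-luciferin and 10uM ATP in 50mM Tris acetate pH 7.5, 10mM Mg acetate, 0.01% Tween-20, 0.05% BSA. qHTS titration; luminescence read by CCD imager.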
# HEK cytotox: HEK 293 cell cytotoxicity; HEK 293 viability, ATP luminescence (CellTiter-Glo), 48-72 h; Potency, µM (series often up to 115 µM), most hits filed as inhibitors; actives 6.6% (n = 94,000); AID 1345083; note: nearly all actives have a fitted effect of over 60% in size
#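 250 HEK 293 cells/well; compound by pintool; incubated 48 or 72 hr at 37 degree Celsius; CellTiter-Glo added, 10 min RT, luminescence imaged.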
# SNCA expr inhib: inhibitors of alpha-synuclein (SNCA) gene expression. Potency, µM (doses to about 57.2 µM), usual class: inhibitors. HEK-293 SNCA-luciferase knock-in, luminescence, 24 h. actives 0.17% (n = 140,000); note: nearly all actives have a fitted effect of over 45% in size
# FLuc SDR -ATP: firefly luciferase binding stabilization, ATP absent; shares compounds with FLuc inh-1; Purified FLuc-C-HiBiT, Nano-Glo HiBiT luminescence, no ATP; Potency, µM (highest dose often 32.7 µM), actives largely listed as activators; actives 7.8% (n = 1,300); note: nearly all actives have a fitted effect of over 55% in size
# FLuc SDR ATP: binders stabilizing firefly luciferase, plus ATP; shares compounds with FLuc inh-1; purified FLuc-C-HiBiT + ATP, HiBiT complementation luminescence; Potency, µM (highest dose often 32.7 µM), usual class: activators; actives 8.7% (n = 1,300); AID 1963319;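 note: signal reports ligand binding via conformational change of the enzyme rather than luciferase catalysis; nearly all actives have a fitted effect of over 55% in size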
# FLuc inh-2: firefly luciferase enzyme inhibition; actives 42% (n = 1,300); shares compounds with FLuc inh-1; purified FLuc-C-HiBiT enzyme, luciferin luminescence; Potency, µM (highest dose often 32.7 µM), most hits filed as inhibitors; AID 1963320; note: nearly all actives have a fitted effect of over 70% in size
# Numbers stand for hits; n = inactive; u = inconclusive; x = no result shown; [ ] = another dose, or the depositor's remark. Unless noted, calls come from the whole dose curve; as a rule, active = well fitted curve in the direction sought with a large enough effect; inconclusive = small, poorly fitted or top-dose-only effect, or another doubt; inactive = no such curve, though single readings can be large; an effect the other way counts as inactive or inconclusive.
SMILES,NIH3T3 tox,hNpr1 antagonist,SNCA viab count,FLuc inh-1,HEK cytotox,SNCA expr inhib,others
COc1ccc2c(c1)C1(CCN(C(=O)Nc3cccc(C)c3)C1)C(=O)N2C (stereo not drawn),n,n,n,n,n,n,
Cc1ccc(Cn2nc(C(=O)N[C@@H]3C(C)(C)[C@@H]4CC[C@@]3(C)C4)cc2-c2ccc(Cl)c(C)c2)cc1,x,x,n,x,x,x,
CN1CCN(C(=O)COc2ccc(-c3nc4ccccc4s3)cc2)CC1,x,x,x,x,x,x,FLuc SDR -ATP=1.6µM;FLuc SDR ATP=u;FLuc inh-2=0.5µM
CCCN1CCNc2cc(Nc3ccccc3)ncc2C1,u,n,u,6.3µM,89µM,n,FLuc SDR -ATP=n;FLuc SDR ATP=n;FLuc inh-2=u
Cc1noc(C)c1S(=O)(=O)N1[C@H]2CC[C@@H]1c1cnc(-c3ccc(F)cc3)nc1C2,u,u,n,n,45µM,n,
Cc1nc(-c2ccc(N(C)C)cc2)cc([C@H]2CN3CC[C@H]2C[C@@H]3CNC(=O)C2CC2)n1,100µM,n,n,n,71µM,n,
CCn1cc(-c2cc3c(cn2)CN(C)CCN3)cn1,x,x,x,x,x,x,FLuc SDR -ATP=n;FLuc SDR ATP=n;FLuc inh-2=u
C/C=C1/CN2CC[C@]34C(=Nc5ccc(OC)cc53)C2C[C@@H]1C4(CO)C(=O)OC (stereo partly drawn),x,x,n,x,x,x,
O=C1Nc2ccccc2C12CCN(CC1CCCCC1)CC2,n,x,n,x,u,n,
COc1ccc(CC(=O)N2CCN(Cc3ccccc3-c3ccc(C)c(Cl)c3)CC2)cc1,u,x,n[12.5 µM],x,u,n,
COC1CC(O[C@H]2CC[C@]3(C=O)C4CC[C@]5(C)[C@@H](C6=CC(=O)OC6)CC[C@]5(O)[C@@H]4CC[C@@H]3C2)OC(C)C1O[C@@H]1O[C@H](CO)[C@@H](O[C@@H]2O[C@H](CO)[C@@H](O)[C@H](O)[C@H]2O)[C@H](O)[C@H]1O (stereo partly drawn),x,x,5.7µM,x,x,x,
O=C(Nc1ccc2c(c1)OCCO2)c1cccn(Cc2ccccc2)c1=O,x,x,n,x,x,n,FLuc SDR -ATP=n;FLuc SDR ATP=n;FLuc inh-2=u
COc1ccc(CCNCc2ccc(OC)c3ccccc23)cc1,x,x,n,x,x,x,
CCOC(=O)[C@H]1CN(C(=O)NCc2ccccc2)[C@]2(C)C(=O)N(CCOC)c3ccccc3[C@H]12,u,x,n,x,n,n,
Ic1ccccc1CNC1C2CCN(CC2)C1C(c1ccccc1)c1ccccc1 (stereo not drawn),x,x,22µM,x,x,u,
C=C[C@H]1CN2CC[C@H]1C[C@@H]2CNS(=O)(=O)c1ccc2ccccc2c1,u,n,n,n,112µM,n,
O=C1CC2CCN(CC3CCNC3)CC2CCN1 (stereo not drawn),n,x,n,x,n,n,
COC(=O)[C@]12CCCC(C)(C)C1CCc1cc(C(C)C)c(O)c(O)c12 (stereo partly drawn),x,x,n,x,x,x,
CC[C@H]1CN2CC[C@H]1C[C@@H]2CNC(=S)Nc1ccc(C)cc1Br,45µM,n,n,n,u,n,
C[C@H]1CCC[C@H](O)CCC/C=C/c2cc(O)cc(O)c2C(=O)O1,x,x,n,x,x,x,
CN1CCC[C@@H]1Cc1c[nH]c2ccc(Nc3ncccc3[N+](=O)[O-])cc12,x,x,n,x,x,x,
Cc1ccc(-n2cccc2CC(=O)N2CCN(C3CCN(C)CC3)CC2)cc1,n,n,n,n,n,n,
N#Cc1cccc(NC(=O)NC[C@H]2C[C@@H]3CCN2C[C@@H]3CN2CCN(c3ccccc3)CC2)c1,22µM,n,u,n,u,u,
CN1CCN(C(=O)Cc2c[nH]c3ncc(-c4ccnn4C)cc23)CC1,100µM,n,n,n,n,n,
Cc1nc(-c2ccc(C(F)(F)F)cc2)cc([C@H]2CN3CC[C@H]2C[C@@H]3CNC(=O)C2CC2)n1,u,n,n,n,u,u,
SMILES,NIH3T3 tox,hNpr1 antagonist,SNCA viab count,FLuc inh-1,HEK cytotox,SNCA expr inhib,others
COc1ccccc1-c1cc([C@H]2CN3CC[C@H]2C[C@@H]3COC(=O)Nc2ccc(C(C)C)cc2)nc(C)n1,u,n,u,18µM,5µM,u,
CC(C)=C1CC[C@]23CO[C@H](C2)[C@@](O)(C(=O)O)CCC13 (stereo partly drawn),x,x,n,x,x,x,
CN(Cc1ccccc1)C[C@H]1CN2CC[C@H]1C[C@@H]2CNC(=O)Nc1ccccc1,100µM,n,n,n,100µM,n,
COCC(=O)NC[C@H]1C[C@@H]2CCN1C[C@@H]2c1cc(-c2ccccc2OC)nc(C)n1,n,n,n,n,n,n,
COc1ccc(OC)c(S(=O)(=O)NC[C@H]2C[C@@H]3CCN2C[C@@H]3c2cc(-c3ccc4ccccc4c3)nn2C)c1,u,n,n,n,u,n,
COc1ccc(-c2cc([C@H]3CN4CC[C@H]3C[C@@H]4CNC(C)=O)n(C)n2)cc1,u,n,n,n,n,n,
COc1cc2c(cc1OC1CCCC1)NC(=O)C21CCN(Cc2nccn2C)CC1,n,n,n,n,u,n,
O=C(CCc1nc2ccccc2[nH]1)N1[C@H]2CC[C@@H]1c1cnc(-c3ccc(F)cc3)nc1C2,n,n,n,n,n,n,
COc1ccc2c(c1)C1(CCN(C(=O)Nc3ccc4c(c3)OCCO4)C1)C(=O)N2C (stereo not drawn),n,n,n,10µM,n,n,FLuc SDR -ATP=n;FLuc SDR ATP=n;FLuc inh-2=u
CC(=O)c1ccc(NC(=O)NC[C@H]2C[C@@H]3CCN2C[C@@H]3CN(C)Cc2ccccc2)cc1,89µM,n,n,n,100µM,n,
CCOC(=O)[C@H]1CN(C(=O)c2ccc(Cl)cc2)[C@]2(C)C(=O)N(CCOC(C)=O)c3ccccc3[C@H]12,n,x,n,x,u,n,
COc1ccc(-c2cc3c(cn2)CN(C)CCN3)cn1,u,n,n,6.3µM,n,n,FLuc SDR -ATP=n;FLuc SDR ATP=n;FLuc inh-2=u
